Assay results reported in the supplement of paper PMC6555819.

What was measured:
Test in all cases: PBM binding z-score (relative to random genomic background probes); higher = stronger binding; sequences stand for … in GC…GCGATTGACAGCGTAGAATGAAGG
[1] = test system: FXR:RXRa (NR concentration 270 nM, RXRa partner concentration 90 nM)
Summary of the method: (§1)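 Regression normalization was applied to scanned fluorescence from custom Agilent 4×180K protein-binding microarrays. Before scanning, arrays were incubated 1 h with ligand-free nuclear receptor dimers, and binding was detected with antibodies against each partner (one per run). Binding z-scores use the random background probes as reference.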

[2] = test system: LXRa:RXRa (NR concentration 270 nM, RXRa partner concentration 90 nM)
Summary of the method: as §1

[3] = test system: LXRa homodimer (NR concentration 270 nM)
Summary of the method: as §1

[4] = test system: LXRb:RXRa (NR concentration 270 nM, RXRa partner concentration 90 nM)
Summary of the method: as §1

[5] = test system: LXRb homodimer (NR concentration 270 nM)
Summary of the method: as §1

[6] = test system: PPARa:RXRa (NR concentration 270 nM, RXRa partner concentration 90 nM)
Summary of the method: as §1

[7] = test system: PPARg:RXRa (NR concentration 180 nM, RXRa partner concentration 90 nM)
Summary of the method: as §1

[8] = test system: PPARg:RXRa 270nM:90nM, anti-RXR (NR concentration 270 nM, RXRa partner concentration 90 nM)
Summary of the method: as §1

[9] = test system: PPARg:RXRa 30nM:10nM, anti-RXR (NR concentration 30 nM, RXRa partner concentration 10 nM)
Summary of the method: as §1

[10] = test system: PPARg:RXRa 90nM:30nM, anti-RXR (NR concentration 90 nM, RXRa partner concentration 30 nM)
Summary of the method: as §1

| Sequence | PBM binding z-score [1] | PBM binding z-score [2] | PBM binding z-score [3] | PBM binding z-score [4] | PBM binding z-score [5] | PBM binding z-score [6] | PBM binding z-score [7] | PBM binding z-score [8] | PBM binding z-score [9] | PBM binding z-score [10] |
| --- | --- | --- | --- | --- | --- | --- | --- | --- | --- | --- |
| ACTAGGAGGCCAAGTTTGGGTCACTCAAACAAAG | 0.516 | 0.308 | -0.0463 | 0.967 | -0.287 | 1.36 | 0.296 | 0.511 | -0.488 | -0.0404 |
| AGAAAGAGGTTATTAAGATCAGGGAATTGCGGTC | 2.15 | 2.15 | 0.442 | 1.75 | 0.379 | 2.71 | 1.18 | 1.43 | 0.665 | 1.29 |
| CCTTACGGGTCACCCCAGGTTATAGCATCGGAGT | 5.74 | 6.63 | 1.25 | 4.43 | -0.027 | 5.01 | 4.23 | 4.51 | 1.22 | 3.1 |
| TGGATGAGGTTAAAGATCAGGGAACGTGGCGTCG | 3.69 | 2.74 | 0.085 | 2.45 | 1.54 | 4.13 | 3.75 | 4.84 | 3.49 | 4.98 |
| AGAAGGAGGTTATACGTAGATCAGGGAAGAAAGT | 1.61 | 1.45 | 0.366 | 1.43 | 0.303 | 2.43 | 1.33 | 1.28 | 0.492 | 0.986 |
| CGAACTAGGGCATCCAGGACAGTGAATACATTGA | 0.197 | -0.226 | -0.3 | -0.431 | -0.651 | 2.12 | 3.28 | 2.52 | 0.606 | 1.5 |
| CCGACTGGGGCAGCAAGGTTACCATACCATCCGG | -0.0165 | -0.101 | -0.322 | -0.094 | -0.744 | 0.883 | 0.917 | 0.659 | -0.509 | 0.147 |
| TCTCGGAGGACACGAAGGTCAGTGCTTTCCAGAG | 1.02 | 1.19 | -0.141 | 0.731 | -0.921 | 1.59 | 0.156 | 1.49 | 2.2 | 1.94 |
| TCATATAGGTAATACAGGTGAAAGCCGGCATCTA | 0.854 | 1.36 | 0.571 | 1.21 | -0.105 | 1.96 | 1.68 | 2.68 | 3.73 | 3.35 |
| CCTACTGGGCCATTCAGAGGTCATAGATCATATG | 2.57 | 4 | 5.67 | 3.75 | 0.161 | 3.83 | 2.65 | 3.2 | 1.2 | 2.48 |
